We go through 25 compounds from PubChem BioAssay.

Potency and affinity values are given separately. Activity calls are given as the source filed them. Where a call stands in place of a potency, no number is given. How the calls were made is not given here.

The first assay can be described thus: A2780 ovarian cancer cell cytotoxicity, dose response, cytotoxicity control, plate reader, dry powder samples (AID 743046). The conditions noted are these: series mostly up to 35 µM.
On to `N#C[C@H]1[C@H](c2ccc(C#Cc3ccccc3F)cc2)[C@H](CO)N1C(=O)C1CCC1`, for which the outcome was inactive.
Regarding `COc1ccccc1S(=O)(=O)N(C)C[C@H]1Oc2cc(C#CCC3CCCC3)ccc2S(=O)(=O)N([C@@H](C)CO)C[C@H]1C`, the compound was called inactive.
In the case of `COc1ccccc1C#Cc1ccc([C@H]2[C@H](C#N)N(C(=O)C3CCC3)[C@H]2CO)cc1`, the call was inactive.
Same read-out and setting: with `C[C@@H]1CN([C@@H](C)CO)S(=O)(=O)c2ccc(C#Cc3ccccc3F)cc2O[C@H]1CN(C)C(=O)Cc1ccccc1` the entry was “inactive”; with `NS(=O)(=O)c1ccc(CCN2C(=O)/C(=C\c3ccc(Cl)cc3)SC2=S)cc1`, “inactive”; with `C[C@H](CO)N1C[C@H](C)[C@H](CN(C)Cc2ccc3c(c2)OCO3)OCCCC[C@H](C)Oc2ccc(NC(=O)Nc3ccc(C(F)(F)F)cc3)cc2C1=O`, “inactive”.
`N#C[C@@H]1[C@@H](c2ccc(C#Cc3ccccc3F)cc2)[C@H](CO)N1C(=O)C1CCCCC1`: the outcome was inactive.
Consider `O=C(C[C@H]1C[C@@H]2c3cc(NS(=O)(=O)c4ccc(F)cc4)ccc3O[C@@H]2[C@@H](CO)O1)N1CCc2ccccc2C1`, for which the compound was classed as inactive.
`O=C1CN(S(=O)(=O)Cc2ccccc2)C[C@H]2[C@H](c3ccc(C#Cc4ccc(F)cc4)cc3)[C@H](CO)N12`: the outcome was inactive.
The same measure, in the same setting: with `C[C@H](CO)N1C[C@H](C)[C@H](CN(C)Cc2ccc(C(=O)Nc3ccccc3N)cc2)Oc2ccc(N(C)C)cc2C1=O` the entry was “inactive”.
Take `COc1cccc(C#Cc2ccc([C@H]3[C@@H](CO)N(C(=O)c4ccccn4)[C@H]3C#N)cc2)c1`: the compound was classed as inactive.
Take `COc1cccc(-c2ccc(C3[C@@H]4CN(C(=O)C5CC5)C[C@H]3N4)cc2)c1` (stereo partly specified): the compound was called inactive.
With `COc1ccc(NC(=O)Nc2ccc3c(c2)C(=O)N([C@H](C)CO)C[C@H](C)[C@H](CN(C)Cc2ccc(C(F)(F)F)cc2)OCCCC[C@H](C)O3)cc1`, the outcome was inactive.
As for `C[C@@H]1CCCCO[C@H](CN(C)Cc2ccc(Cl)c(Cl)c2)[C@@H](C)CN([C@@H](C)CO)C(=O)c2cc(NS(=O)(=O)c3ccccc3)ccc2O1`, the call was inactive.
With `C[C@@H]1CN([C@@H](C)CO)C(=O)Cc2cc(NC(=O)Cc3ccccc3)ccc2O[C@H]1CN(C)Cc1ccc(-c2ccccc2)cc1`, the call was inactive.
In the case of `Cn1cnc(S(=O)(=O)N2C[C@@H]3N[C@H](C2)C3c2ccc(-c3ccccc3F)cc2)c1` (stereo partly specified), the outcome was inactive.
Take `COc1ccc(NC(=O)N2CCCCN3[C@H](C2)[C@@H](c2ccc(C#Cc4ccccc4)cc2)[C@@H]3CO)cc1`: the call was inactive.
With `COc1ccc(S(=O)(=O)N(C)C[C@@H]2Oc3ccc(NC(=O)Nc4ccc(C(F)(F)F)cc4)cc3CC(=O)N([C@H](C)CO)C[C@@H]2C)cc1`, the activity change, negative = cytotoxicity was -15.3% [at 8 µM] (inactive).
For the compound `O=C(C1CC1)N1C[C@@H]2N[C@H](C1)C2c1ccc(-c2cccc(F)c2)cc1` (stereo partly specified), the compound was classed as inactive.

A further assay can be described thus: cytotoxicity in OVCAR8 ovarian cancer cells, dose response, PAX8 project, cell-based, plate reader, dry powder samples (AID 743197). The note with it: series mostly up to 35 µM.
On to `COc1ccc(S(=O)(=O)Nc2ccc3c(c2)C(=O)N([C@@H](C)CO)C[C@@H](C)[C@H](CN(C)Cc2ccc(C(F)(F)F)cc2)OCCCC[C@H](C)O3)cc1`, for which the compound was classed as inactive.
On to `COc1cccc(C#Cc2ccc([C@H]3[C@@H](CO)N(C(=O)C4CCCCC4)[C@H]3C#N)cc2)c1`, for which the compound was called inactive.
As for `C[C@H](CO)N1C[C@H](C)[C@@H](CN(C)Cc2ccc(C(F)(F)F)cc2)OCCCC[C@H](C)Oc2ccc(NS(=O)(=O)c3ccc(F)cc3)cc2C1=O`, the compound was called inactive.
Still for that read-out and setting: then `Cc1ccc(S(=O)(=O)Nc2ccc3c(c2)C(=O)N([C@H](C)CO)C[C@@H](C)[C@@H](CN(C)Cc2ccc(C(F)(F)F)cc2)OCCCC[C@H](C)O3)cc1`, with “inactive”; and `COc1ccc(S(=O)(=O)N(C)C[C@@H]2OCCCC[C@H](C)Oc3ccc(NS(=O)(=O)c4ccc(Cl)cc4)cc3C(=O)N([C@H](C)CO)C[C@@H]2C)cc1`, with “inactive”; and `C[C@@H]1CCCCO[C@@H](CN(C)S(=O)(=O)c2ccccc2)[C@H](C)CN([C@H](C)CO)C(=O)c2cc(NC(=O)Nc3ccc(C(F)(F)F)cc3)ccc2O1`, with “inactive”.
In the case of `N#C[C@H]1[C@H](c2ccc(C#Cc3ccccc3F)cc2)[C@H](CO)N1C(=O)C1CCC1`, the call was inactive.
Still for that read-out and setting: then `COc1ccccc1S(=O)(=O)N(C)C[C@H]1Oc2cc(C#CCC3CCCC3)ccc2S(=O)(=O)N([C@@H](C)CO)C[C@H]1C`, with “inactive”.
Still for that read-out and setting: then `C[C@H](CO)N1C[C@H](C)[C@H](CN(C)Cc2ccc3c(c2)OCO3)OCCCC[C@H](C)Oc2ccc(NC(=O)Nc3ccc(C(F)(F)F)cc3)cc2C1=O`, with “inactive”; and `O=C1CN(S(=O)(=O)Cc2ccccc2)C[C@H]2[C@H](c3ccc(C#Cc4ccc(F)cc4)cc3)[C@H](CO)N12`, with “inactive”; and `C[C@@H]1CCCCO[C@H](CN(C)Cc2ccc(Cl)c(Cl)c2)[C@@H](C)CN([C@@H](C)CO)C(=O)c2cc(NS(=O)(=O)c3ccccc3)ccc2O1`, with “inactive”.
For `C[C@@H]1CN([C@@H](C)CO)C(=O)Cc2cc(NC(=O)Cc3ccccc3)ccc2O[C@H]1CN(C)Cc1ccc(-c2ccccc2)cc1`, the call was inactive.
